The full ranking holds about 33,000 sequences; the median of “E-score (-0.5 to 0.5)” is about -0.053, and the highest 2% start at about 0.37. Shown is part of a subset that was picked to be rich in the highest values.
Target: Hap1 (UniProt P0CE41)
Assay: PBM E-score (8-mer binding enrichment) (E-score (-0.5 to 0.5)); higher = stronger / more preferred TF binding
Details: protein concentration: 200 nM; construct: GST-DNA-binding domain
Outline: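 Universal all-10-mer Agilent arrays, fresh or stripped once, were converted to double-stranded form by primer extension. GST-tagged yeast transcription factors from PURExpress in vitro transcription/translation, full-length or DNA-binding domain only, were applied at about 100-200 nM and detected with fluorescent anti-GST. After masliner normalisation, the Universal PBM Analysis Suite scored each ungapped eight-base word together with its reverse complement by E-score.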

UniProt P0CE41, sequence (P0CE41 whole entry): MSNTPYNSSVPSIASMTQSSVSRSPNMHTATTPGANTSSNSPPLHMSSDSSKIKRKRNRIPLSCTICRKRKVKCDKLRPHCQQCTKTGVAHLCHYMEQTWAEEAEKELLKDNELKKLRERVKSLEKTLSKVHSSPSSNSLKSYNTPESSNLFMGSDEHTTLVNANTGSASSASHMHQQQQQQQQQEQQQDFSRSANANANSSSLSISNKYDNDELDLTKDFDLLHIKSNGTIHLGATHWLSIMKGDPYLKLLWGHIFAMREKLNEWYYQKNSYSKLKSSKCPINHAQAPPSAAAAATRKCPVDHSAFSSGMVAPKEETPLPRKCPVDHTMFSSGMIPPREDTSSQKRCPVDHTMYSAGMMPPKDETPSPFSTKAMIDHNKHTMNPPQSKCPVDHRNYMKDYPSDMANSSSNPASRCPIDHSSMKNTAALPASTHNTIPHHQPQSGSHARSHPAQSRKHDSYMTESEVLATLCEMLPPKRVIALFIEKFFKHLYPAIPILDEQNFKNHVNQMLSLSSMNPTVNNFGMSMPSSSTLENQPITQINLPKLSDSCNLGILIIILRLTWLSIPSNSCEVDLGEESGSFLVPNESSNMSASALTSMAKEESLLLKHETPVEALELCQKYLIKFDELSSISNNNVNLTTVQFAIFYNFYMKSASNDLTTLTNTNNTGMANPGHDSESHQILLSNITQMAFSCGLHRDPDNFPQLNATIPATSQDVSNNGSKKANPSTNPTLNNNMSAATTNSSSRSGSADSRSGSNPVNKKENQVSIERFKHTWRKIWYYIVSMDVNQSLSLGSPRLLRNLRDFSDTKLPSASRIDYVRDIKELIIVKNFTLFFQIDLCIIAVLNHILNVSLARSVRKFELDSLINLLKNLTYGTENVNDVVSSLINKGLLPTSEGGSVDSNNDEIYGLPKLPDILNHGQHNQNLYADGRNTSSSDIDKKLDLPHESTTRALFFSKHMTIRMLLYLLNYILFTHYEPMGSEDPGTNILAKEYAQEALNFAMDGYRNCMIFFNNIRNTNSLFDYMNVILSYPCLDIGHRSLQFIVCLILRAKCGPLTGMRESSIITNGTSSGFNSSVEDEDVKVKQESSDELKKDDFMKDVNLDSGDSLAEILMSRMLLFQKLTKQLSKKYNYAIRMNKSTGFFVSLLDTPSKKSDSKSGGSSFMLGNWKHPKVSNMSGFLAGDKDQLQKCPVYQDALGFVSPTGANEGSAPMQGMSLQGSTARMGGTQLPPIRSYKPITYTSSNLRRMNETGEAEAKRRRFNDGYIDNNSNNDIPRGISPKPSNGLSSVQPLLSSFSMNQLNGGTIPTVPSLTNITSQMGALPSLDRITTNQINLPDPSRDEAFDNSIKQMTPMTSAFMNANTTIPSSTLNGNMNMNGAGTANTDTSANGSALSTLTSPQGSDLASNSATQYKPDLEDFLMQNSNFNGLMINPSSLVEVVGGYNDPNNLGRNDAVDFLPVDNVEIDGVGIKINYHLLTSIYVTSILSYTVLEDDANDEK

Sequence	PBM E-score
CGGGGCAA	0.198
AACACCCT	-0.0622
ACGTCCAA	-0.0855
CTAGAGGA	-0.241
AAGTGCAC	-0.0983
AACGGAAA	0.385
ATTTCTGG	-0.13
ATTCCGGG	0.374
CAGGCTAG	-0.279
CCGGGGCA	0.312
AAATCCCT	-0.166
GCCGGAGC	0.344
ATCCGGGA	0.239
ACATTGAC	-0.114
CTAACCGA	0.176
AGGGCCGG	0.326
GCCGATAC	0.417
CTAGCCGA	0.25
GGACGGAC	0.358
ACCCCGAA	0.377
TCTCAAGA	-0.0524
ACCGGACG	0.421
CGGATCTA	0.404
GGGGCGTA	0.00742
ACTCCGAT	0.406

Sequence	PBM E-score
AATCCGCT	0.243
ATTTTCGC	0.0139
ACGGACAG	0.113
AAAGTGCT	-0.21
CCGATCCA	0.269
CCGCCGAG	0.352
CTCCGCTA	0.336
AGCGGACG	0.297
CGAGTACG	0.0449
CCGGACGC	0.366
CGGAAATC	0.352
CTTGCTCA	-0.129
ACAGACCT	-0.0718
CAAGCCGA	0.24
ATGGGTGA	-0.0877
GGTTAGCA	-0.0201
GCGGCAAA	0.202
TCGACCCA	-0.221
GCACTCGC	-0.0299
GTGCGAGA	-0.179
GCCCACTA	-0.137
GCATAGGA	-0.136
CGTTGGTC	-0.0912
GTCTTACA	-0.195
AAACGCCG	0.402

Sequence	PBM E-score
ATCCGGAG	0.424
CTCCGGTA	0.439
AATCCGGT	0.418
CGAAAGTA	0.0968
CATCCGGC	0.342
ACCCGGCC	0.305
GTCTCCGA	0.332
CTCCGGAA	0.422
ATCGTCCA	-0.0714
GACGGTAC	0.142
GGGAGATA	0.268
ACTCCCAT	-0.176
CGCTACTA	0.163
GCAAGAGC	-0.151
GTAACGGA	0.401
CACCGATG	0.196
GGCCCGGA	0.409
CCTCCTCG	-0.147
TACGGACA	0.291
CCGACCGG	0.428
CACCGCAC	0.0364
GGTCGGAC	0.342
ATCGGGTG	0.37
CATGAGGA	-0.0511
AGCCGGAA	0.371

Sequence	PBM E-score
CGGACTTC	0.405
ACCGTCCG	0.381
CCCTCGGA	0.373
AGCTCGGA	0.325
AGGCGCCG	0.0638
ACCATGAG	-0.129
ATCGGGGA	0.386
TGGAGCAA	-0.195
CACAGCTG	-0.194
AGTTGCGG	0.153
ACGATAAC	0.0651
CGGAGATC	0.411
GAATTTAC	0.0854
CGGGCGAA	0.375
CAGCCTAA	-0.354
CCGAAAGC	0.369
ACCCGGGC	0.368
ACCGGGCA	0.288
CGCCGGAG	0.399
CTAACGTC	0.00466
CGAGTTGC	-0.053
GTTGGTTA	-0.0552
AACCGGCT	0.252
ATAACTCA	-0.0521
GGCATACC	0.107

Sequence	PBM E-score
CAGGACAG	-0.195
GGCGATAA	0.392
AGGGTGAT	-0.15
CCAGACCA	-0.187
CGGTATTA	0.412
ACCCGATA	0.439
ACGGACCA	0.344
ATCACCGA	0.417
CGGTTGAG	0.18
AAATCCAG	0.0422
CGGGGATA	0.475
CTAAATCA	-0.138
CCGGGGTA	0.301
GGTCCCCA	0.0281
GCTCCGTA	0.297
AAGATGGG	-0.126
GTACTTCA	0.032
CTGTGTCC	-0.0361
ACCACAGC	-0.127
CGACTGTA	-0.166
AGGACGAA	0.128
CCTCCGCA	0.173
ACTTTATG	-0.17
CCGGAACA	0.376
ACGGGAAA	0.174

Sequence	PBM E-score
GCCGGTCA	0.177
CTTCGGAC	0.406
GAAAAGTA	-0.0758
CGCTCGGA	0.404
CTCACCGA	0.157
ACTCCGAA	0.397
ACCATAGT	-0.0861
ACCGGCGG	0.418
CAGATTAG	-0.167
ATCCGAAC	0.355
CAGTGCCC	0.00772
AGGATTTC	0.0343
AATCCCCG	0.403
GGCAGGAC	0.0548
ACGCCCCG	0.193
CATCCGGA	0.423
AAACCCGC	0.335
AGCTTTGG	-0.135
GGGGCGCA	-0.255
AGCCAAGA	-0.26
GACCACTC	0.0772
ATACTTCC	0.162
ATCCTCAC	-0.103
AAAACTAG	-0.116
ATACTCCC	0.115

Sequence	PBM E-score
CGGCGGTA	0.428
GCCCCCGA	0.2
CCGTCTCC	0.126
CGTACCTC	-0.0658
ACTGGGGA	-0.016
CACGCCGA	0.169
CCGGACTC	0.361
CGTTTGTA	-0.122
CGACTTAA	-0.169
AACGCGAA	0.121
CCAGCGTC	0.0197
CCCCGCTC	0.0426
GTTCCGGA	0.383
AGCAATAC	-0.0164
TGCGGTAA	0.042
GATCGGGA	0.136
GGGGTTAC	0.218
AGTCCGCA	0.293
ACCGGGGC	0.291
AACGTTGT	-0.162
TGCGGACA	0.22
ATCCCGGG	0.376
AATACCAT	-0.0062
CCGTTATA	0.311
CCCGGATA	0.325

Sequence	PBM E-score
AGGAGGAA	-0.218
AATTCCTG	-0.0671
ATTTTCCA	-0.0537
GTCGGGGA	0.301
CGCCGAGC	0.364
CACAATGC	-0.0342
CTGAGATC	-0.171
GAGGACGC	-0.0224
CCTCGGCA	0.294
AAGCTCAA	-0.167
CATGTCTC	0.131
GCTGATTA	-0.00254
ATTCTGGC	-0.0263
CAGTAGAA	-0.229
ATGTCCGA	0.463
GAGTGTCA	-0.145
GCGTTGAC	-0.207
TGGCAGAA	-0.0128
GCGAAAAC	-0.0632
AGCGGAGC	0.223
AACAAAGG	0.0332
CTATAGGC	-0.0955
ACGCTCGG	0.375
ACTTCTAG	-0.146
ACGGTAGG	-0.0364

Sequence	PBM E-score
TGGTTAAA	-0.0634
CTCGGGAC	0.263
ACTCCCCG	0.283
ACCGGAAG	0.333
GCCGCCGA	0.26
ACCTCTCG	-0.0768
GCTCCGGA	0.444
CAGATTGA	-0.0798
GCCTTTTA	-0.0799
CTTCCCAA	-0.197
GCCTGCAC	-0.137
GGCGAAAC	0.194
TACCGGGA	0.387
ATGAGTTA	-0.207
ATTACCGA	0.348
ACCCGCTA	0.209
GCGGAGAC	0.348
ACAAGGCA	-0.133
CGGGCGAC	0.304
CGGATACC	0.218
CGGACTAA	0.411
TGAATTAA	-0.0149
AGCGGGAA	0.207
GTCCGAAC	0.426
GCCCGGCA	0.25

Sequence	PBM E-score
CCTATCAA	-0.119
GGCCATAC	0.17
GCGGCCGA	0.335
TACGGTAA	0.0382
GTGCGGAA	0.159
AGCGTACT	-0.0657
ACGCAACT	0.064
ACGATTGG	-0.123
AGTTACTA	-0.128
CTTCGAAA	-0.279
ATTGCCGC	0.0752
GGGCCGAA	0.311
GGAGATAA	0.455
AAATTCCA	0.0643
AAGGCCCG	0.196
CGGCGCAC	0.259
GCCGAAAA	0.345
AGGTGCTC	-0.269
GTTCCGAA	0.331
GATCGGAC	0.413
CAGTCCGG	0.364
TACGCCGA	0.301
ACAGCGCT	-0.0282
AAGTCTGA	-0.412
CCACTGCG	-0.0793

Sequence	PBM E-score
CGCTCCGA	0.324
GACTCGGC	0.186
ATAACCGA	0.386
AAGAAAGC	-0.113
GTCGGAGA	0.355
ACGGAACG	0.195
CCATCAAA	-0.17
CCGAGCCA	0.347
CGGATGTC	0.35
ATACCGGA	0.437
CCGAAAAC	0.379
GCGTCGGA	0.375
ACTCGGAA	0.344
GCCGGCCA	0.284
GCTACGCC	-0.0393
CTCTCCGA	0.203
ACGGTATA	0.0727
CCCAGCCC	-0.174
CATCCGCC	0.244
ACGATAGA	-0.099
GATCCGGA	0.395
ATGATCCC	0.0807
GGTTCCGA	0.279
ACAGTGCT	-0.138
ATTCGGCG	0.278

Sequence	PBM E-score
AAAACGGG	0.174
GGAGAGAC	0.101
AGGCCACC	-0.0824
AGGTTATA	-0.0688
CATATCGG	0.404
AGTTAGGC	-0.113
CTAACAGA	-0.101
GTTTCTAA	0.105
GGTCCGAC	0.392
CCCGGGTA	0.315
CGATATCC	0.375
GCGGAGGA	0.17
AGATACAC	-0.0669
ATTTACCG	0.376
CACGGACA	0.312
CGGACGTA	0.443
ATCCGGCG	0.355
GGCCAGCA	-0.0771
CCGGTTAC	0.279
TCTTGTCA	-0.139
GCCGTTAA	0.346
CACCGGAG	0.341
TCGGACGA	0.414
CGGCCGGC	0.422
CCCCTCCC	-0.00587

Sequence	PBM E-score
ATCAAGAG	-0.172
CGTTCGTA	0.0644
CGGGCCTC	0.192
TCCGATCA	0.221
ACCGGTAA	0.406
GCCGGGAC	0.185
AGGCTATA	-0.157
CGCGAGCA	-0.126
ACCGGACC	0.397
GCATTAGA	-0.112
GAAGCATC	-0.0716
AGCTCCGG	0.43
CCGAAACC	0.298
AGGGATGG	0.00107
AGTCCGGC	0.389
GCAGTAGA	-0.3
ACTAGGCG	-0.0773
ATCGGGCA	0.238
CGCGAGGA	0.0251
ACTGGACA	-0.00994
CCGGGTTC	0.296
AAGTGTGC	-0.132
CGAATTAA	0.0158
CTTCAAGA	-0.235
CCGATACC	0.377

Sequence	PBM E-score
AGGCGGCC	0.0302
TCCGTTAA	0.408
AATCCCTG	-0.18
ATAACGGC	0.355
CAGATCCC	0.0493
ATACCCGA	0.398
CCCCGTGC	0.269
ACTTCCGC	0.249
AGCGGAAC	0.243
TGGGACCA	-0.19
AACGAAGG	-0.308
CCGATACA	0.43
AACCCGGT	0.365
AATAGTAT	0.103
CCGGACAA	0.414
CGGATCTC	0.279
CAGGTGTA	-0.199
AGCTACTG	-0.00261
CTGAGTTC	-0.0173

Reference: the supplement of paper PMC3334620
